Screens: PubChem, National Center for Advancing Translational Sciences (NCATS)
The full list was thinned out, with hits kept by preference.
RECQ1 inh-1 – RECQ1 (human) helicase inhibition; RECQ1 DNA unwinding, red fluorescence kinetic read; Potency, µM (titrated, usually from 57.3 µM), usual class: inhibitors; 0.54% of 240,000 active; AID 2549; further: nearly all actives have a fitted effect of over 30% in size
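RECQ1T1 50 nM; forked duplex (20 bp + 30-nt ss tails) 200 nM, ATP 2 mM final; pH 8.0, 2 mM MgCl2, 2.5 ug/ml poly(dI-dC); 15 min compound preincubation; discontinuous kinetic read over 2 h at RT.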
APEX1 inh – inhibitors of human APE1 endonuclease. 0.35% of 350,000 active. Potency, µM (doses to about 65.8 µM), hits mostly inhibitors. recombinant APE1, TAMRA/BHQ-2 abasic DNA cleavage fluorescence; further: nearly all actives have a fitted effect of over 55% in size
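Endonuclease cleavage of a quenched abasic-site DNA duplex (50 nM) by APE1 (0.75 nM) was tracked by TAMRA dequenching. Compounds were preincubated with enzyme 15 min at room temperature; data normalized to buffer-only and DMSO wells plus NSC13755 control.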
L3MBTL1 inh – blocks human L3MBTL1; Q9Y468; AlphaScreen L3MBTL1–H3K9me1 peptide binding; Potency, µM (top dose mostly 57.1 µM), hits mostly inhibitors; 0.66% of 230,000 active; AID 485360; further: nearly all actives have a fitted effect of over 60% in size
Target sequence (Q9Y468 whole entry, looked up): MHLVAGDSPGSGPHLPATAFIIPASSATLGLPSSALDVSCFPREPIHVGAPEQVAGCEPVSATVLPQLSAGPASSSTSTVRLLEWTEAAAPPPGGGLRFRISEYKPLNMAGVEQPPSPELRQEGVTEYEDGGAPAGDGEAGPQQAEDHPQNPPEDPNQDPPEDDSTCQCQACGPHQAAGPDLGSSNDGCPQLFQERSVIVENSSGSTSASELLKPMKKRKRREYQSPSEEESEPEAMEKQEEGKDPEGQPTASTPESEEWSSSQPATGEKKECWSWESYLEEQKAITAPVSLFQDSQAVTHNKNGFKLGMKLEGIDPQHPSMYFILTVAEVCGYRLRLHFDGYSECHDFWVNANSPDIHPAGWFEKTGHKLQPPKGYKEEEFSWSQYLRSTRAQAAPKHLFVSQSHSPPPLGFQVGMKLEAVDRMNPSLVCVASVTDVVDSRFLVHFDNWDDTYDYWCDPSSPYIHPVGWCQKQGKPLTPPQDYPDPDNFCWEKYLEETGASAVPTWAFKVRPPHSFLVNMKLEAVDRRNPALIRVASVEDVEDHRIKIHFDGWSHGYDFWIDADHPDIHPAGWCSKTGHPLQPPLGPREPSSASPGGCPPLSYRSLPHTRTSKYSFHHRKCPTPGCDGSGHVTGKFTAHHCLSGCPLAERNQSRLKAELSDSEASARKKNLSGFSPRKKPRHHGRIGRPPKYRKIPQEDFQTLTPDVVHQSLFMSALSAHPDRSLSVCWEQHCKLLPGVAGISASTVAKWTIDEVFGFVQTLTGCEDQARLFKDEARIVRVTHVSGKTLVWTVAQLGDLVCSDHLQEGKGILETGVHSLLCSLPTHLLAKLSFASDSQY
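L3MBTL1 50 nM + b-AHA-H3(1-15)K9me1 75 nM, 30 min RT; compound added, 30 min RT; streptavidin donor/Ni-chelate acceptor beads 10 ug/mL each final, 30 min RT dark; AlphaScreen read.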
BLM inh-1 – Bloom syndrome helicase (human) inhibition; recombinant BLM DNA unwinding, fluorescence dequenching; Potency, µM (series often up to 56.1 µM), hits mostly inhibitors; 0.2% of 350,000 active; further: nearly all actives have a fitted effect of over 35% in size
GCN5L2 inh – blocks human GCN5L2 histone acetyltransferase; GCN5L2 HAT assay, ThioGlo1 CoA-SH fluorescence; AID 504327; 0.21% of 390,000 active; Q92830; Potency, µM (titrated, usually from 58.9 µM), most hits filed as inhibitors
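GCN5L2 (20 nM) in 50mM HEPES pH 7.5, 0.1mM EDTA, 0.01% Tween-20 preincubated 15 min with compounds at room temperature. Reaction started with H3(1-25) 75uM, acetyl-CoA 70uM, ThioGlo1 50uM; CoA-thiol fluorescence (Ex340/Em540) read at 0 and 20 min.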
JMJD2E inh – blocks human JMJD2E demethylase activity. JMJD2E catalytic domain, FDH-coupled NADH fluorescence (FDH is formaldehyde dehydrogenase). Potency, µM (highest dose often 57.1 µM), usual class: inhibitors. 1.6% of 230,000 active. AID 2147; active means well fitted inhibition curve with a large enough effect, not every such curve was filed as active; inconclusive means small, poorly fitted or top-dose-only effect, or another doubt; inactive means no such curve, though single readings can be large or run the other way; further: nearly all actives have a fitted effect of over 50% in size
BLM inh-2 – confirmation of inhibitors of human Bloom syndrome helicase BLM; shares compounds with BLM inh-1; BLM DNA unwinding, fluorescence quenching, biochemical; Potency, µM, actives largely listed as inhibitors; 40% of 220 active; AID 2585;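 further: strand separation dequenches TAMRA so unwinding raises red fluorescence; series mostly up to about 69 µM; nearly all actives have a fitted effect of over 45% in size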
RECQ1 inh conf – confirmation of human RECQ1 helicase inhibitors | shares compounds with RECQ1 inh-1 | RECQ1 helicase DNA unwinding, fluorescence | Potency, µM (top dose mostly 229 µM), hits mostly inhibitors | 28% of 610 active; further: nearly all actives have a fitted effect of over 45% in size
ADP FP counter – counter-screen for RECQ1 inhibitors: ADP displacement | shares compounds with RECQ1 inh-1 | ADP fluorescence polarization displacement counterscreen | Potency, µM (highest dose often 228 µM), usual class: inhibitors | 27% of 530 active | AID 2711; further: nearly all actives have a fitted effect of over 45% in size
RECQ1 inh-2 – confirmation of human RECQ1 helicase inhibitors; shares compounds with RECQ1 inh-1; recombinant RECQ1 DNA unwinding, red fluorescence; Potency, µM (series often up to 119 µM), hits mostly inhibitors; 15% of 1,100 active; AID 504841; further: nearly all actives have a fitted effect of over 50% in size
Of the large screens only hits and unclear results are named; the others gave an inactive call (follow-up assays come after a bar, where shown); ! = not confirmed by another sample. Unless noted, the call rests on the fitted dose curve; in most records, active means well fitted curve in the direction sought with a large enough effect; inconclusive means small, poorly fitted or top-dose-only effect, or another doubt; inactive means no such curve, though single readings can be large; an effect the other way counts as inactive or inconclusive.

Cc1ccc2nc(/C(C#N)=C/c3ccc(-c4cccc([N+](=O)[O-])c4)o3)[nH]c2c1	BLM inh-1 22.4µM | BLM inh-2 12.9µM
CCOc1ccccc1CNc1ccc(O)cc1	RECQ1 inh-1 20µM, L3MBTL1 inh inconclusive, BLM inh-1 28.2µM | BLM inh-2 inactive | RECQ1 inh conf inactive | ADP FP counter 56.2µM | RECQ1 inh-2 inactive
COc1cc(C(=O)Nc2cccc(C)c2C)ccc1OCC(=O)N1CCOCC1	none (no result: RECQ1 inh-1, BLM inh-1, JMJD2E inh)
O=C(NCc1ccco1)c1c2c(nc3ccccc13)CCC2	RECQ1 inh-1 28.2µM, APEX1 inh inconclusive, L3MBTL1 inh inconclusive, BLM inh-1 17.8µM, JMJD2E inh inconclusive | BLM inh-2 inconclusive | RECQ1 inh-2 inconclusive
COc1cc([N+](=O)[O-])ccc1NC(=O)NNC(=O)c1sccc1C	none (no result: RECQ1 inh-1, L3MBTL1 inh, JMJD2E inh)
COc1ccc(-c2cc(C(=O)O)c3ccccc3n2)c(OC)c1	JMJD2E inh inconclusive (no result: L3MBTL1 inh)
O=C(O)C1Nc2c(O)cccc2C2C=CCC12 (centres undefined)	RECQ1 inh-1 3.98µM, APEX1 inh 3.55µM, L3MBTL1 inh 1µM, BLM inh-1 4.47µM, JMJD2E inh 17.8µM | BLM inh-2 5.41µM | RECQ1 inh conf inconclusive
COc1ccccc1CNC(=O)COC(=O)c1cc(-c2ccco2)nc2ccccc12	RECQ1 inh-1 inconclusive, APEX1 inh 11.2µM, BLM inh-1 11.2µM, JMJD2E inh inconclusive (no result: L3MBTL1 inh) | BLM inh-2 18.2µM | RECQ1 inh-2 inconclusive
CCOc1ccc(CCNC(=O)c2nc(-c3cccc(F)c3)n3c2CCCCC3)cc1OCC	BLM inh-1 0.159µM (no result: RECQ1 inh-1, APEX1 inh, L3MBTL1 inh, JMJD2E inh) | BLM inh-2 inactive
COc1ccc(/C=C/C(=O)Nc2cccc(S(=O)(=O)NC3=NCCCCC3)c2)c(OC)c1	none (no result: RECQ1 inh-1, BLM inh-1, JMJD2E inh)
COc1ccc(Br)cc1CNc1ccc(O)cc1	RECQ1 inh-1 28.2µM, L3MBTL1 inh inconclusive, BLM inh-1 20µM, JMJD2E inh inconclusive | BLM inh-2 inactive | RECQ1 inh-2 inactive
Oc1ccc(NCc2ccccc2OCc2ccccc2F)cc1	APEX1 inh inconclusive, L3MBTL1 inh inconclusive, BLM inh-1 28.2µM!, JMJD2E inh 5.01µM | BLM inh-2 inconclusive
O=C(OCC(=O)N1CCN(C(=O)COC(=O)c2ccc(O)cc2O)CC1)c1ccc(O)cc1O	none (no result: RECQ1 inh-1, BLM inh-1, JMJD2E inh)
O=C(NC1=NCCS1)C1CCN(S(=O)(=O)c2cc([N+](=O)[O-])ccc2Cl)CC1	APEX1 inh inconclusive, GCN5L2 inh inconclusive (no result: RECQ1 inh-1, BLM inh-1, JMJD2E inh)
COc1cccc(Nc2ncc3nc(-c4cc(F)cc(F)c4)c(=O)n(CCC#N)c3n2)c1	RECQ1 inh-1 inconclusive (no result: L3MBTL1 inh, JMJD2E inh) | RECQ1 inh-2 inconclusive
Cc1ccc(CNC(=O)CSc2ccc(-c3ccco3)nn2)cc1	JMJD2E inh inconclusive
Cc1ccc(SCC(=O)c2ccc(CC(=O)O)s2)cc1	RECQ1 inh-1 25.1µM, L3MBTL1 inh inconclusive, BLM inh-1 25.1µM | BLM inh-2 inconclusive | RECQ1 inh-2 inactive
CCOCCCn1c(=N)c(S(=O)(=O)c2ccc(C)cc2)cc2c(=O)n3ccccc3nc21	none (no result: RECQ1 inh-1, APEX1 inh, L3MBTL1 inh, JMJD2E inh)
COC(=O)c1ccc(-c2csc(NC(=O)c3ccc(S(=O)(=O)N4CCc5ccccc5C4)cc3)n2)cc1	none | RECQ1 inh conf inactive | ADP FP counter inactive
CCOc1cccc(CNc2ccc(O)cc2)c1OCc1ccc(Cl)cc1	L3MBTL1 inh inconclusive, BLM inh-1 28.2µM | BLM inh-2 inactive
C/C=C/C(=O)Nc1cccc(C2=NOC3(C2)C[C@@H](C(N)=O)N(C(=O)C(c2ccccc2)c2ccccc2)C3)c1 (some centres undefined)	none (no result: L3MBTL1 inh)
Cc1ccc(-c2nc3c(c(SCC(=O)Nc4cccc(C(=O)O)c4)n2)Cc2cccc(C)c2O3)cc1	APEX1 inh 1.89µM, L3MBTL1 inh 5.62µM, BLM inh-1 4.47µM, GCN5L2 inh inconclusive (no result: RECQ1 inh-1, JMJD2E inh) | BLM inh-2 13.6µM | RECQ1 inh conf 6.46µM
